The record followed here is PubChem BioAssay.

Values without a mark were called inactive. The rule behind the calls is not given here.

Chain of Pantothenate synthetase (Mycobacterium tuberculosis (strain ATCC 25618 / H37Rv)) (P9WIL5 whole entry, looked up): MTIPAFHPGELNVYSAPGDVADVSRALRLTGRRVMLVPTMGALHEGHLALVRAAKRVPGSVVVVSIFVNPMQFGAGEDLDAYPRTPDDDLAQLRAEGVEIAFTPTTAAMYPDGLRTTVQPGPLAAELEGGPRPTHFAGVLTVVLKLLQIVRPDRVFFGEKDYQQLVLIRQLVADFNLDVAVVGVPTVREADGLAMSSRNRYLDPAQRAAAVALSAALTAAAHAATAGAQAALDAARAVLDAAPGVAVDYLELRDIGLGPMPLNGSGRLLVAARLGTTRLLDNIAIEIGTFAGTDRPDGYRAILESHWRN

This test concerns the target Pantothenate synthetase (Mycobacterium tuberculosis (strain ATCC 25618 / H37Rv)) (UniProt P9WIL5). Kind of test: Recombinant Mtb pantothenate synthetase (PanC) inhibitors, coupled enzyme, confirmatory (AID 375).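 Note: 0% = full reaction with vehicle and 100% = no enzyme background.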 As to conditions: coupled enzyme assay; at 10 µM, stronger effect = higher value.
One may read the inhibition as the relative decrease from the control value, in per cent. For the molecule `O=C(Nc1ccccc1)N1CCC(c2ccccc2)C1` (configuration not stated), the inhibition is 6%.
In the case of `Cc1nn(-c2ccccc2)c(C)c1/C=N/O`, the inhibition was 0%.
To `O=C(CCCN1CC=C(n2c(=O)[nH]c3ccccc32)CC1)c1ccc(F)cc1` belongs 0%.
Consider `Cc1nc(SCCC(=O)O)c2ccccc2n1`, for which the inhibition is 6%.
To `C=CCN1C(=O)/C(=C2\SC(N3CCOCC3)=NC2=O)c2cc(Br)ccc21` belongs 0%.
Turning to `COc1cc(C2c3c(oc4c(C)cc(C)cc4c3=O)C(=O)N2Cc2cccnc2)cc(OC)c1OC` (configuration not stated), the inhibition is 2%.
To `COc1ccc(OCc2nc(C#N)c(N3CCN(c4ccc(OC)cc4)CC3)o2)cc1` belongs 2%; to `CCn1c(=O)cc(SCC(=O)N2CCN(C3CCCCC3)CC2)c2ccccc21`, 2%; to `Cc1nnc(SCC(=O)NCc2ccccc2)s1`, 0%.
On to `Cc1ccc(S(=O)(=O)N2C(=O)CCC2C(=O)Nc2ccc3c(c2)OCCO3)cc1` (configuration not stated), for which the inhibition was 0%.
Then `CCCCOc1ccc(-c2nnn(CC(=O)NCc3ccco3)n2)cc1`, with 0%; and `CN1CCN(Cc2nc3c(c(=O)[nH]c(=O)n3C)n2CCc2ccccc2)CC1`, with 0%.
As to `CN=Cc1cc(-c2ccccc2)sc1O`, the inhibition was 0%.
Then `Cc1ccnc2c(N3C(=O)C4C5C=CC(C5)C4(C)C3=O)cccc12` (configuration not stated), with 0%.
To `Cn1nnnc1SCC1=C(C(=O)O)N2C(=O)[C@@H](NC(=O)[C@H](O)c3ccccc3)[C@H]2SC1` belongs 0%.
To `CN(C)S(=O)(=O)N1CCN(c2cccc(Cl)c2)CC1` belongs 0%.
As to `O=C(COC(=O)C1CC2C=CC1C2)Nc1ccc2c(c1)OC(F)(F)O2` (configuration not stated), the inhibition was 0%.
